In PMC7862700, “An all-to-all approach to the identification of sequence-specific readers for epigenetic DNA modifications on cytosine” one finds binding signal data, which are given here for one sequence.

Holding throughout (assay): DAPPL (digital affinity profiling via proximity ligation, sequencing); 10 mM Tris-HCl pH 7.5, 50 mM NaCl, 1 mM DTT, 4% glycerol, room temperature, 30 min; GST-TFs on glutathione beads, 16-mer random dsDNA library, 0.1% formaldehyde crosslink after washing; high values mean tight binding
The target in one assay is T1, FLI1 (Homo sapiens, UniProt Q01543 1-452).
T1 sequence: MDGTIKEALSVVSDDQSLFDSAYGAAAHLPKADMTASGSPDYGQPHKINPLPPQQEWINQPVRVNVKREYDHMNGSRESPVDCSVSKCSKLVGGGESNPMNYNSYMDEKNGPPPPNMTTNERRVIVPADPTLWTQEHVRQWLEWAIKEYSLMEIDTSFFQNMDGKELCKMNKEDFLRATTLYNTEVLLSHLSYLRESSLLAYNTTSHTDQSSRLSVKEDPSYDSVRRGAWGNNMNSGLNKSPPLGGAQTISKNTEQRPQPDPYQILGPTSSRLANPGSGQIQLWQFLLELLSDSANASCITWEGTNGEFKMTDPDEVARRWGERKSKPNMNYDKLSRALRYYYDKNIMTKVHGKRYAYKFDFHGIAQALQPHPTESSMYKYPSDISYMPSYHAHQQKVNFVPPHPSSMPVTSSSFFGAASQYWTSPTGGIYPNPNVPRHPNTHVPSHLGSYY
Particulars: protein: recombinant; tags: N-terminal GST; dsDNA, one strand shown. The essentials:
(§1)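 Binding signal is given per hexamer as its read frequency for a factor divided by its frequency in the tag-only sample. GST-fused human transcription factors were expressed in yeast, captured on glutathione beads, barcoded with DNA and pooled with that sample, then incubated with 200 nmole of a 16-mer random double-stranded DNA library in Tris/NaCl/DTT/glycerol buffer for 30 min at room temperature. The pools were then washed, crosslinked, proximity-ligated, amplified by PCR and sequenced on an Illumina NextSeq500.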

In a further assay the target is T2, ELK1 (Homo sapiens, UniProt P19419 1-428).
T2 sequence: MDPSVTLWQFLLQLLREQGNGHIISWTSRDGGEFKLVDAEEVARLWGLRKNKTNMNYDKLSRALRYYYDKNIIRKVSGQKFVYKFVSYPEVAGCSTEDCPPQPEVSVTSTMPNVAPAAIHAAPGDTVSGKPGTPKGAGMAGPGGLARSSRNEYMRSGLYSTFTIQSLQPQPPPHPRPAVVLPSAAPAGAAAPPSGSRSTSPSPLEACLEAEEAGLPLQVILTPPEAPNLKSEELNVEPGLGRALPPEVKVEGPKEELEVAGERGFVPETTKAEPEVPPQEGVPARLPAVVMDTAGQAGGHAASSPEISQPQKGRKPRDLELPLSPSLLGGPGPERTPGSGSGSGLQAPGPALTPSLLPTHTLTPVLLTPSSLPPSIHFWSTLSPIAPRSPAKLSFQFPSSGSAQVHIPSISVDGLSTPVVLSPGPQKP
The conditions noted are these: protein: recombinant; tags: N-terminal GST; dsDNA, one strand shown. In outline:
as §1

The target in the next assay is T3, GABPA (Homo sapiens, UniProt Q06546 1-454).
T3 sequence: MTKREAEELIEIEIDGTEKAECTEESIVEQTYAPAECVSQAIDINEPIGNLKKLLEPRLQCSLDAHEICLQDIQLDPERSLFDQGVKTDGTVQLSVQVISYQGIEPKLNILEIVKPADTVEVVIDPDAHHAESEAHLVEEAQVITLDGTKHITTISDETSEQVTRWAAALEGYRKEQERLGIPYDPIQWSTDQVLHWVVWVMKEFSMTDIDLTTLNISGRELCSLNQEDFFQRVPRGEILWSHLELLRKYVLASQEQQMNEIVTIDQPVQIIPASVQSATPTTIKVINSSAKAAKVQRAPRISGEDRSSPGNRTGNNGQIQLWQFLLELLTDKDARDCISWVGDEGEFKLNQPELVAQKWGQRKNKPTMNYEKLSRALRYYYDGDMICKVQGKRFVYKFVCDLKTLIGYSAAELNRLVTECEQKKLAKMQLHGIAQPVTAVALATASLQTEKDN
Particulars: protein: recombinant; tags: N-terminal GST; dsDNA, one strand shown. In outline: as §1

In another assay the target is T4, ERG (Homo sapiens, UniProt P11308 1-479).
T4 sequence: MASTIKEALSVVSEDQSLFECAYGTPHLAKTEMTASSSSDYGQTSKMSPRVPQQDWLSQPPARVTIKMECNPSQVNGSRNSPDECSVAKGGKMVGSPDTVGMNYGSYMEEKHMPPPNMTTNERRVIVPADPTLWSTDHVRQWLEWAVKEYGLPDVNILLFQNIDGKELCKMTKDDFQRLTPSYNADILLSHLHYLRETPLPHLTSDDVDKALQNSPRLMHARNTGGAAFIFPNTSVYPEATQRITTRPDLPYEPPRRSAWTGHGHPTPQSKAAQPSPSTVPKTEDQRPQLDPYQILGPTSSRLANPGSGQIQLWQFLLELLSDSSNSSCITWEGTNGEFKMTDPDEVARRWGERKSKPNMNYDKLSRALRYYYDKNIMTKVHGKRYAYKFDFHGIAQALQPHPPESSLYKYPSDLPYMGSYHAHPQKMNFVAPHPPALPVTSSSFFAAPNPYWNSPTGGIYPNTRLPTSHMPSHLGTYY
The conditions noted are these: protein: recombinant; tags: N-terminal GST; dsDNA, one strand shown. The essentials: as §1

Another assay addresses ELF1 (Homo sapiens, UniProt P32519 1-619). The conditions noted are these: protein: recombinant; tags: N-terminal GST; dsDNA, one strand shown. In outline:
as §1

The target in the next assay is T5, EHF (Homo sapiens, UniProt Q9NZC4 1-300).
T5 sequence: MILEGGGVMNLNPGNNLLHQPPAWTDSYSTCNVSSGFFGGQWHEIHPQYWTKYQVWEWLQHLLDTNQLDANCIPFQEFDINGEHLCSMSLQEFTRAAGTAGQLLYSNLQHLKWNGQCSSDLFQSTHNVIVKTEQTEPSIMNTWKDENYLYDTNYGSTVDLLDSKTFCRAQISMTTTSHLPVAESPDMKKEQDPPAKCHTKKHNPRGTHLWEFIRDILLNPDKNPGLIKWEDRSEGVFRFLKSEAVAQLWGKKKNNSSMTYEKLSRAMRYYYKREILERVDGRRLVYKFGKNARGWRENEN
The conditions noted are these: protein: recombinant; tags: N-terminal GST; dsDNA, one strand shown. The essentials: as §1

The next assay concerns the target SPI1 (Homo sapiens, UniProt P17947 1-270). The conditions noted are these: protein: recombinant; tags: N-terminal GST; dsDNA, one strand shown. The essentials:
as §1

The target in a further assay is SPIB (Homo sapiens, UniProt Q01892 1-262). Particulars: protein: recombinant; tags: N-terminal GST; dsDNA, one strand shown. In outline:
as §1

The target of another assay is T6, ELK3 (Homo sapiens, UniProt P41970 1-407).
T6 sequence: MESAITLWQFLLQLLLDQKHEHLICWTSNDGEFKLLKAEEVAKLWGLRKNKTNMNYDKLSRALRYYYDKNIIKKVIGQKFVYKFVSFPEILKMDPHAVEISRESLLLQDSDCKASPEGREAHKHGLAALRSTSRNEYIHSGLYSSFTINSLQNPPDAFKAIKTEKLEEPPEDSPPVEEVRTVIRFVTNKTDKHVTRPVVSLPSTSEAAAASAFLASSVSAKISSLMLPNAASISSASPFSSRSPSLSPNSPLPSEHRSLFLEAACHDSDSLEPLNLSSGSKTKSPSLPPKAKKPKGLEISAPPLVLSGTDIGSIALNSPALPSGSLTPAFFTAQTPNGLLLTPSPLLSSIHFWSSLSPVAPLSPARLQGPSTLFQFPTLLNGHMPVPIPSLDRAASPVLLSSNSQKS
Particulars: protein: recombinant; tags: N-terminal GST; dsDNA, one strand shown. In outline: as §1

The next assay deals with T7, FEV (Homo sapiens, UniProt Q99581 1-238).
T7 sequence: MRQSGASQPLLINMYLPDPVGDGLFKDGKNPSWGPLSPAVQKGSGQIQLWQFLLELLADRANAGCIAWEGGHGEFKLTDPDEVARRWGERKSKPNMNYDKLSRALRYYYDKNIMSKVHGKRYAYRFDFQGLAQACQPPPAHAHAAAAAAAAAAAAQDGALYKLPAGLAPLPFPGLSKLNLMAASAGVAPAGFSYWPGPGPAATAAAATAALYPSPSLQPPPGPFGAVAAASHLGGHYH
The conditions noted are these: protein: recombinant; tags: N-terminal GST; dsDNA, one strand shown. In outline: as §1

Another assay deals with ETV5 (Homo sapiens, UniProt P41161 1-510). The conditions noted are these: protein: recombinant; tags: N-terminal GST; dsDNA, one strand shown. In outline: as §1
The target in the next assay is HSF1 (Homo sapiens, UniProt Q00613 1-529). The conditions noted are these: protein: recombinant; tags: N-terminal GST; chain copies: 3; dsDNA, one strand shown. In outline:
as §1

Another assay addresses T8, SPIC (Homo sapiens, UniProt Q8N5J4 1-248).
T8 sequence: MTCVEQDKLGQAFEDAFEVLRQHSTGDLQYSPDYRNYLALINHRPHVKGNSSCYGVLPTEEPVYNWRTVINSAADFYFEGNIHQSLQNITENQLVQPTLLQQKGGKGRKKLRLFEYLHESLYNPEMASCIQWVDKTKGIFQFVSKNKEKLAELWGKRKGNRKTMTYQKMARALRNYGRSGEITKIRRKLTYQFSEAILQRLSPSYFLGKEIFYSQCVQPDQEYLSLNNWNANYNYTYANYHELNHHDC
Particulars: protein: recombinant; tags: N-terminal GST; dsDNA, one strand shown. In outline:
as §1

The next assay concerns the target ELF4 (Homo sapiens, UniProt Q99607 1-663). The conditions noted are these: protein: recombinant; tags: N-terminal GST; dsDNA, one strand shown. In outline:
as §1

For the next assay, the target named is T9, ELK4 (Homo sapiens, UniProt P28324-2 1-405).
T9 sequence: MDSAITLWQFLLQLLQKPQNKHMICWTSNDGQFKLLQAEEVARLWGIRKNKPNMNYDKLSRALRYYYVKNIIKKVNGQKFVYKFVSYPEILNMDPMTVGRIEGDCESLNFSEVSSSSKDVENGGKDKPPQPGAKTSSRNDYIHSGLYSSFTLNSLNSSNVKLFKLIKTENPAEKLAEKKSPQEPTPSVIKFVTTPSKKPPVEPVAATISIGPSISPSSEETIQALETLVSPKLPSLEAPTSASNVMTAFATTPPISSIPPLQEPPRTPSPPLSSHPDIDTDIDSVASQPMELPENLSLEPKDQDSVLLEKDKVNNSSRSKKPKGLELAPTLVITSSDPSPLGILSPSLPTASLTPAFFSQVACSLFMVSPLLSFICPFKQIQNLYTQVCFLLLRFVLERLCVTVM
The conditions noted are these: protein: recombinant; tags: N-terminal GST; dsDNA, one strand shown. In outline:
as §1

The target of another assay is T10, ETV2 (Homo sapiens, UniProt O00321 1-342).
T10 sequence: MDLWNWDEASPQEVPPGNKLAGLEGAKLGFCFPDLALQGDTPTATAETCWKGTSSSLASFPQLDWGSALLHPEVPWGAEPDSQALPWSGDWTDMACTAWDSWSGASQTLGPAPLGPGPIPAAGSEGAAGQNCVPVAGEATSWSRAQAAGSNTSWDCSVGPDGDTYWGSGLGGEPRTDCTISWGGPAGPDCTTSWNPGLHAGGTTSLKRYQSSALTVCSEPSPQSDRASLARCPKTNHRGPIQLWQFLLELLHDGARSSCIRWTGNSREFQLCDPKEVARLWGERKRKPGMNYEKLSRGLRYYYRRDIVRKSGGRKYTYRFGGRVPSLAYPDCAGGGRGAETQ
Particulars: protein: recombinant; tags: N-terminal GST; dsDNA, one strand shown. The essentials: as §1

For a further assay, the target named is T11, ELF3 (Homo sapiens, UniProt P78545 1-371).
T11 sequence: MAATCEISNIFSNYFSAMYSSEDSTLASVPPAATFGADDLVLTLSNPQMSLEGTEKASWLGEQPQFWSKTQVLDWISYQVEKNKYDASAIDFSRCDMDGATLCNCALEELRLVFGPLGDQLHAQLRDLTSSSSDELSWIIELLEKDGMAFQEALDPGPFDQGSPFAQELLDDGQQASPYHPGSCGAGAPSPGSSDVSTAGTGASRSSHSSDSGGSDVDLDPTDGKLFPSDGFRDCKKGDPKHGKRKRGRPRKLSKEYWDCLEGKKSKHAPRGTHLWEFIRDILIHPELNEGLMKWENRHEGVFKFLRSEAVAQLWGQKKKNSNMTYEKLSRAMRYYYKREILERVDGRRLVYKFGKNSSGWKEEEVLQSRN
The conditions noted are these: protein: recombinant; tags: N-terminal GST; dsDNA, one strand shown. The essentials:
as §1

The target in the next assay is CRX (Homo sapiens, UniProt O43186 1-299). The conditions noted are these: protein: recombinant; tags: N-terminal GST; dsDNA, one strand shown. In outline: as §1
Another assay deals with ETV1 (Homo sapiens, UniProt P50549 1-477). The conditions noted are these: protein: recombinant; tags: N-terminal GST; dsDNA, one strand shown. In outline:
as §1

Sequence of ETV1 (P50549 whole entry): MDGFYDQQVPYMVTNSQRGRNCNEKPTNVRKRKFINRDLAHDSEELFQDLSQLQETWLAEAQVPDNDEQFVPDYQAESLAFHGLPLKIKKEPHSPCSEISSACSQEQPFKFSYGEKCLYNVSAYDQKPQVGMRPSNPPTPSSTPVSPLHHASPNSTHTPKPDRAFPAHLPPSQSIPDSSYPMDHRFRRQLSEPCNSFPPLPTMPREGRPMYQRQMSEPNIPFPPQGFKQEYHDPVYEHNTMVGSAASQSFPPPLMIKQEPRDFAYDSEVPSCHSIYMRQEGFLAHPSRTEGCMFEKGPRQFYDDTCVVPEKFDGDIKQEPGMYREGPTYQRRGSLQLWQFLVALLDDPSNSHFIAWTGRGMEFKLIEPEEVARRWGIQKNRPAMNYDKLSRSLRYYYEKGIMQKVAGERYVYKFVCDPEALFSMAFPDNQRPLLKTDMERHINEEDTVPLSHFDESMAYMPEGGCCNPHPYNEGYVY
Sequence of ELF4 (Q99607 whole entry): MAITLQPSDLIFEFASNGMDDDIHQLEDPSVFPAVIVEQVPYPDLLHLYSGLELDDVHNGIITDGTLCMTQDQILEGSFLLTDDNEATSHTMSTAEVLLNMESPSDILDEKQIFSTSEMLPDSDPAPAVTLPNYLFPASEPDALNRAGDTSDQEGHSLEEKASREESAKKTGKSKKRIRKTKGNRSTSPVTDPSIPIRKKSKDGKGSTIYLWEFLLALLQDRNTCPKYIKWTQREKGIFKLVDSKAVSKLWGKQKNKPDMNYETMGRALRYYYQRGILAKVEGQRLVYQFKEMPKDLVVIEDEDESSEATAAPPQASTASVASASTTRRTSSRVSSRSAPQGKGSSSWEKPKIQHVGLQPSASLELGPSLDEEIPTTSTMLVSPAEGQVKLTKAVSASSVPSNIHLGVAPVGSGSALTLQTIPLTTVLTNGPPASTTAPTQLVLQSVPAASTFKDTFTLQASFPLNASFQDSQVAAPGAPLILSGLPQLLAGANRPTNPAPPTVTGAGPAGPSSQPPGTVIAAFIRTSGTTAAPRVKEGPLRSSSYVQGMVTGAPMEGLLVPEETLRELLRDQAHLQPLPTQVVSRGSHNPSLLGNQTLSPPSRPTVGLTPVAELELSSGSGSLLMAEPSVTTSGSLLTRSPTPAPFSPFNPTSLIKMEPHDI
Sequence of ETV5 (P41161 whole entry): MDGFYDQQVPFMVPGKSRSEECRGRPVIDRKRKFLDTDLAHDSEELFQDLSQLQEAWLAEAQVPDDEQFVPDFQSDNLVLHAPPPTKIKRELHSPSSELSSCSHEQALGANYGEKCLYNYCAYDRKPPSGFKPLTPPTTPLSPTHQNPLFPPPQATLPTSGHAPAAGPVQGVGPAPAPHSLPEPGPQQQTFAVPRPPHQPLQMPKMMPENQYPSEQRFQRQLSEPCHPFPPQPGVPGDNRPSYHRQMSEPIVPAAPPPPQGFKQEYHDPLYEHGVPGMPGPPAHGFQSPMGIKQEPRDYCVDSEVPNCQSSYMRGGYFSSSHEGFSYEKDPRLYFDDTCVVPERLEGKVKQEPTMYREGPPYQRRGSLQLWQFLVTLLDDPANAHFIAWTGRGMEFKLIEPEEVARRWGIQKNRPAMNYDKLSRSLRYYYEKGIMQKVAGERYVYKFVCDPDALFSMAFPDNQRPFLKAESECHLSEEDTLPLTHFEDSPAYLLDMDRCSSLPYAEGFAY
Sequence of CRX (O43186 whole entry): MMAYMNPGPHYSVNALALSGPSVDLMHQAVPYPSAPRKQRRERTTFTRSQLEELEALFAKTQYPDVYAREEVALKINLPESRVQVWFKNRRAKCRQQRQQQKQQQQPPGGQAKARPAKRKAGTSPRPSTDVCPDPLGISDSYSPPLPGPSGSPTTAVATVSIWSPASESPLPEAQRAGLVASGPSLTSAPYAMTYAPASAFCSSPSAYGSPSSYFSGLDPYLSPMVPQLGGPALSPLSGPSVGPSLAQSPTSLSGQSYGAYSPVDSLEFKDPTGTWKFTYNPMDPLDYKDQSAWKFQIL
Sequence of ELF1 (P32519 whole entry): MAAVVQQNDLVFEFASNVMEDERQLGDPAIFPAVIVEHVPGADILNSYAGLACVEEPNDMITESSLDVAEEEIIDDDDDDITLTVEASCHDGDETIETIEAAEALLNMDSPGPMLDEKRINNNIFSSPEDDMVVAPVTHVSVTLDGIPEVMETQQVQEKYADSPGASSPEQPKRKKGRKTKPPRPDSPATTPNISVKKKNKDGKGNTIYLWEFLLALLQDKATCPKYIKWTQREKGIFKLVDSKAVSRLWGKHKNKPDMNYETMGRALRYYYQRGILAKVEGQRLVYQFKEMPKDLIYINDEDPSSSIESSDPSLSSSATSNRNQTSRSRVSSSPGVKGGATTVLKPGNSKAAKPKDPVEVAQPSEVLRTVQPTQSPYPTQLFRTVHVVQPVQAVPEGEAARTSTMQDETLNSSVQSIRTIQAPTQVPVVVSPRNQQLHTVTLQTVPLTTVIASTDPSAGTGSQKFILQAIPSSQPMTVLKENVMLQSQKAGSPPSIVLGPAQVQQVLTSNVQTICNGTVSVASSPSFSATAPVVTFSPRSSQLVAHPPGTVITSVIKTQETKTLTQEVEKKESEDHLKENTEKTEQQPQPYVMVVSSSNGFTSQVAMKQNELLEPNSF
Sequence of SPIB (Q01892 whole entry): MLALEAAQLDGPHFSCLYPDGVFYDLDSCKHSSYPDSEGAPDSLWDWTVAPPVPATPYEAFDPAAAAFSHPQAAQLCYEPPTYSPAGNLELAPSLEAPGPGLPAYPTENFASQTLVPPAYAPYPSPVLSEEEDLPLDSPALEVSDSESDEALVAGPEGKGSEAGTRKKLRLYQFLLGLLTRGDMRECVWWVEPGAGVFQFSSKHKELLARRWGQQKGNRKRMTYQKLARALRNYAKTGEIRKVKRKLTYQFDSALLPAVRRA
Sequence of HSF1 (Q00613 whole entry): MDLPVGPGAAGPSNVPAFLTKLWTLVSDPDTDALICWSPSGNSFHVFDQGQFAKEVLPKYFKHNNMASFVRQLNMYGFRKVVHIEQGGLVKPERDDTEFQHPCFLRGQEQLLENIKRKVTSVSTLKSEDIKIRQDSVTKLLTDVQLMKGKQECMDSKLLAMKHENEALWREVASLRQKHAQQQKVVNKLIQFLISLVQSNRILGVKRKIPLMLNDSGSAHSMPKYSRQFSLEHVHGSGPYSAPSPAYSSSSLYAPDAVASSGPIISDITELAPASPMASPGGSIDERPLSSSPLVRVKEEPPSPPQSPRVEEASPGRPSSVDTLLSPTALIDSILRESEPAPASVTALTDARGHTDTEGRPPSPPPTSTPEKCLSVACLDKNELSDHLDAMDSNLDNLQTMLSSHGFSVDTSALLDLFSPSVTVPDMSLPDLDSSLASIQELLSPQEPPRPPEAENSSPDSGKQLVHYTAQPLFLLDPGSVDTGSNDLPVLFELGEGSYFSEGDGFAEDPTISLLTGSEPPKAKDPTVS

TTAAGT: the binding signal was 1.06 fold enrichment (6-mer frequency, TF over GST control) with FLI1; 1.3 fold enrichment (6-mer frequency, TF over GST control) with ELK1; 1.16 fold enrichment (6-mer frequency, TF over GST control) with GABPA; 1.17 fold enrichment (6-mer frequency, TF over GST control) in the assay with ERG; 1.19 fold enrichment (6-mer frequency, TF over GST control) with ELF1; 1.15 fold enrichment (6-mer frequency, TF over GST control) with EHF. The binding signal was 1.06 fold enrichment (6-mer frequency, TF over GST control) with SPI1; 1.2 fold enrichment (6-mer frequency, TF over GST control) with SPIB; 1.23 fold enrichment (6-mer frequency, TF over GST control) in the assay with ELK3; 1.11 fold enrichment (6-mer frequency, TF over GST control) with FEV; 1.15 fold enrichment (6-mer frequency, TF over GST control) with ETV5; 2 fold enrichment (6-mer frequency, TF over GST control) with HSF1. Besides, the binding signal with SPIC was 1.25 fold enrichment (6-mer frequency, TF over GST control); in the assay with ELF4 it was 1.16 fold enrichment (6-mer frequency, TF over GST control); with ELK4, 1.03 fold enrichment (6-mer frequency, TF over GST control); with ETV2 it was 1.14 fold enrichment (6-mer frequency, TF over GST control); with ELF3, 1.26 fold enrichment (6-mer frequency, TF over GST control); with CRX, 3.27 fold enrichment (6-mer frequency, TF over GST control). The binding signal with ETV1 was 1.16 fold enrichment (6-mer frequency, TF over GST control).
